Inconclusive results are not listed. Calls of active or inactive are those of the source. Unless noted, the call rests on the fitted dose curve; in most records, active means well fitted curve in the direction sought with a large enough effect in the repeat runs; inconclusive means weak or mixed curves; inactive means no such curve, though single readings can be large; an effect the other way counts as inactive or inconclusive.
Tests used:
[1] = biological target: Peroxisome proliferator-activated receptor delta (Homo sapiens) (UniProt Q03181); experiment: qHTS assay to identify small molecule agonists of the peroxisome proliferator-activated receptor delta (PPARd) signaling pathway (AID 743212; calls by dose curve)
Peroxisome proliferator-activated receptor delta (Homo sapiens), sequence (Q03181 whole entry, looked up): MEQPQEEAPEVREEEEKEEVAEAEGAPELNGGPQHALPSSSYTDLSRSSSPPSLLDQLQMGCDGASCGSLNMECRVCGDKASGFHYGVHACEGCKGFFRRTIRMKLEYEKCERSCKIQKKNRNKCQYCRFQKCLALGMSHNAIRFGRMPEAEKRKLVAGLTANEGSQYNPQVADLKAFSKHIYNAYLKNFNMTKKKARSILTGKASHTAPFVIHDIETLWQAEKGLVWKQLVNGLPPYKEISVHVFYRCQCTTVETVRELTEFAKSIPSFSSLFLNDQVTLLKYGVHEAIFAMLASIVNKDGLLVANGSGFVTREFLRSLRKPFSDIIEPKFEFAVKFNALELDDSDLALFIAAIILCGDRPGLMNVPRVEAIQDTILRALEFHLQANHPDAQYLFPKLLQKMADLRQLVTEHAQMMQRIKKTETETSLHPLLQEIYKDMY
Procedure, shortened: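 Cells expressing a UAS-driven beta-lactamase reporter (PPARd-bla HEK293H) were given test compounds after a 5 h settle and kept at 37 C. Reporter activity was then measured as FRET fluorescence using LiveBLAzer B/G substrate.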

[2] = qHTS assay to identify small molecule antagonists of the peroxisome proliferator-activated receptor delta (PPARd) signaling pathway - cell viability counter screen (AID 743213); further: nearly all actives have a fitted effect of over 50% in size
Procedure, shortened: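 In this counter screen, HEK293H cells carrying a UAS-beta-lactamase reporter are co-treated with test compounds and 300 nM L165041 (final) for 17 h at 37 C; cell viability is quantified by CellTiter-Glo luminescence.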

[3] = biological target: Peroxisome proliferator-activated receptor delta (Homo sapiens) (UniProt Q03181); experiment: qHTS assay to identify small molecule antagonists of the peroxisome proliferator-activated receptor delta (PPARd) signaling pathway (AID 743215; active means well fitted inhibition curve with a large enough effect in the signal ratio in the repeat runs, not every such curve was filed as active; the % refers to the signal ratio;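 further: cells stimulated with agonist L165041 at 300 nM final during compound exposure; series mostly up to about 62 µM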)
Procedure, shortened: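 Screen format: qHTS, antagonist mode. HEK293H PPARd-bla cells received compound and 300 nM L165041 (final), 17 h, 37 C. Beta-lactamase detected via FRET substrate fluorescence, 2 h, room temperature.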

[4] = biological target: Bile acid receptor (Homo sapiens) (UniProt Q96RI1); experiment: qHTS assay to identify small molecule antagonists of the farnesoid-X-receptor (FXR) signaling pathway (AID 743217; active means well fitted inhibition curve with a large enough effect in the signal ratio in the repeat runs, not every such curve was filed as active; the % refers to the signal ratio)
Bile acid receptor (Homo sapiens), sequence (Q96RI1 whole entry, looked up): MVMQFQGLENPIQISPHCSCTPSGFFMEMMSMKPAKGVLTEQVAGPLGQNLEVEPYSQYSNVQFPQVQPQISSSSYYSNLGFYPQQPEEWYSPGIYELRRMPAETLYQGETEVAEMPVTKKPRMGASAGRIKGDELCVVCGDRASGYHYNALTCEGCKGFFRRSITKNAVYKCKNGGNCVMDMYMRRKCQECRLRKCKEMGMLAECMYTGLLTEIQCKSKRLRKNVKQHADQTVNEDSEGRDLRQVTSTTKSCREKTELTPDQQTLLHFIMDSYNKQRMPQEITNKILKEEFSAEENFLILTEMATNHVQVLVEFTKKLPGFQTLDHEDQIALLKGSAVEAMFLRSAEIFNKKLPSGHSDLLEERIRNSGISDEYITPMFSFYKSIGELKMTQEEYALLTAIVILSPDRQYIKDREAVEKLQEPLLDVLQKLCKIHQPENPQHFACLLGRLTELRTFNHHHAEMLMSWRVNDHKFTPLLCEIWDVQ
Procedure, shortened: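 Quantitative HTS, beta-lactamase reporter format: FXR-UAS-bla HEK 293T cells co-treated 16 h at 37 °C with compounds and 50 uM final chenodeoxycholic acid, then read by B/G FRET fluorescence.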

[5] = qHTS assay to identify small molecule agonists of the farnesoid-X-receptor (FXR) signaling pathway - cell viability counter screen (AID 743218); further: nearly all actives have a fitted effect of over 45% in size
Procedure, shortened: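 Same-well cytotoxicity check on FXR-UAS-bla HEK 293T cells: 5 h attachment, 16 h compound at 37 C, CellTiter-Glo luminescence read at room temperature after 30 min.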

[6] = biological target: Bile acid receptor (Homo sapiens) (UniProt Q96RI1); experiment: qHTS assay to identify small molecule agonists of the farnesoid-X-receptor (FXR) signaling pathway (AID 743220; active means well fitted activation curve with a large enough effect in the signal ratio in the repeat runs, not every such curve was filed as active; the % refers to the signal ratio)
Procedure, shortened: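 FXR-UAS-bla HEK 293T cells carrying a UAS-driven beta-lactamase reporter were plated for 5 h at 37C/5% CO2, then exposed to DMSO-dissolved Tox21 10K compounds for 16 h at 37C. A LiveBLAzer B/G FRET substrate was loaded for 2 h at room temperature before fluorescence reading.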

[7] = qHTS assay to identify small molecule antagonists of the farnesoid-X-receptor (FXR) signaling pathway - cell viability counter screen (AID 743221; active means well fitted cell-killing curve with a large enough effect in the repeat runs, not every such curve was filed as active; further: nearly all actives have a fitted effect of over 50% in size)
Procedure, shortened: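 After a 5 h settling period, FXR-bla HEK 293T cells receive compound and chenodeoxycholic acid (50 uM final) and incubate 16 h at 37 C; CellTiter-Glo luminescence, read after 30 min at room temperature, reports cell viability.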

[8] = biological target: Vitamin D3 receptor (Homo sapiens) (UniProt P11473); experiment: qHTS assay to identify small molecule agonists of the vitamin D receptor (VDR) signaling pathway (AID 743222; calls by dose curve)
Vitamin D3 receptor (Homo sapiens), sequence (P11473 whole entry, looked up): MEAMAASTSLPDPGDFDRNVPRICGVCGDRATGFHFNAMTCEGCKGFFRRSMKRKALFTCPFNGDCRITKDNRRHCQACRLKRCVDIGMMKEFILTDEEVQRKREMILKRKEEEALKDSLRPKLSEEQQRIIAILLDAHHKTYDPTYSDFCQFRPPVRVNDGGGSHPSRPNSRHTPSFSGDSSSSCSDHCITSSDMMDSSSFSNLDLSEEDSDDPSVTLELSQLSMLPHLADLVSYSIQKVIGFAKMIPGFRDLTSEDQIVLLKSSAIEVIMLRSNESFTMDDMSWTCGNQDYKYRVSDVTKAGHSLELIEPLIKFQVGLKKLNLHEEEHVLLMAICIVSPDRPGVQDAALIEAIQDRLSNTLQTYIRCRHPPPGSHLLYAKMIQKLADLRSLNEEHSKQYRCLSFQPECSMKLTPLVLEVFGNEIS
Procedure, shortened: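 Using LiveBLAzer B/G FRET detection, agonism was scored in VDR-bla cells exposed overnight (16 h, 37C) to DMSO-dissolved compounds; substrate incubation was 2 h at room temperature.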

[9] = biological target: Vitamin D3 receptor (Homo sapiens) (UniProt P11473); experiment: qHTS assay to identify small molecule antagonists of the vitamin D receptor (VDR) signaling pathway (AID 743223; active means well fitted inhibition curve with a large enough effect in the signal ratio in the repeat runs, not every such curve was filed as active; the % refers to the signal ratio)
Procedure, shortened: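 Reporter line VDR-bla; stimulus 1alpha,25-(OH)2 vitamin D3, 3 nM final; compound co-addition, 16 h 37C/5% CO2; LiveBLAzer B/G substrate 2 h RT; fluorescence intensity.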

[10] = qHTS assay to identify small molecule agonists of the vitamin D receptor (VDR) signaling pathway - cell viability counter screen (AID 743224); further: series mostly up to about 63 µM; nearly all actives have a fitted effect of over 50% in size
Procedure, shortened: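 Counter screen for cytotoxicity: VDR-bla cells at 2,000 cells/well, 16 h compound exposure, then CellTiter-Glo luminescence after the beta-lactamase measurement.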

Measured: Potency

CCOC(=O)C(C)(C)C
inactive: all assays above

COC(/C=C(\C)CCC=C(C)C)OC
not listed: [5]
inactive: all other assays above

Nc1cc(C(=O)O)ccc1Cl
inactive: all assays above

CC(C)COC(=O)/C=C/c1ccccc1
inactive: all assays above

Cc1ccccc1OCC1CO1 (stereo unspecified)
not listed: [7] | [9]
inactive: all other assays above

C[CH2][Ge]([Cl])([CH2]C)[CH2]C
not listed: [6] | [7]
inactive: all other assays above

O=C1OC(=O)c2ccccc21
not listed: [5] | [7] | [9]
inactive: all other assays above

O=C1NC2NC(=O)NC2N1 (stereo unspecified)
not listed: [7]
inactive: all other assays above

CC(CC(=O)O)CC(C)(C)C (stereo unspecified)
not listed: [7] | [9]
inactive: all other assays above

CCC1Nc2cc(Cl)c(S(N)(=O)=O)cc2S(=O)(=O)N1 (stereo unspecified)
not listed: [6]
inactive: all other assays above

CNCc1ccccc1
not listed: [6] | [8] | [9]
inactive: all other assays above

O=CN1CCOCC1
inactive: [1] | [2] | [3] | [5] | [7] | [10]

Nc1ccc(S(=O)(=O)NC(=O)c2ccccc2)cc1
inactive: [1] | [2] | [3] | [5] | [10]

COc1cc(C=O)ccc1OC(=O)C(C)C
inactive: [1] | [2] | [3] | [5] | [8] | [10]

BrC/C=C/CBr
inactive: [1] | [2] | [3] | [4] | [7] | [10]

CCCO
inactive: [1] | [2] | [3] | [5] | [8] | [10]

C=CCOC(=O)c1ccc(C(=O)OCC=C)c(C(=O)OCC=C)c1
not listed: [4] | [6]
inactive: all other assays above

CCCCCCCCCCCCCCCCI
not listed: [5] | [6] | [9]
inactive: all other assays above

COCC(=O)Nc1c(I)c(C(=O)NCC(O)CO)c(I)c(C(=O)N(C)CC(O)CO)c1I (stereo unspecified)
inactive: [1] | [2] | [3] | [5] | [7] | [10]

Cc1ccc(C(=O)C(=O)O)cc1C
not listed: [4] | [6] | [9]
inactive: all other assays above

CC1CCC(C(C)(C)S)C(=O)C1 (stereo unspecified)
inactive: [1] | [2] | [3] | [4] | [7] | [10]

CC1(N)CCC(C(C)(C)N)CC1 (stereo unspecified)
not listed: [4] | [6]
inactive: all other assays above

CC(C)SCc1ccco1
inactive: [1] | [2] | [3] | [5] | [10]

CCCCC(C)C(=O)O (stereo unspecified)
not listed: [4] | [6] | [9]
inactive: all other assays above

CC(=O)c1ccc2c(c1)CCCC2
inactive: [1] | [2] | [3] | [5] | [8] | [10]

C1=C\CC/C=C\CC/1
not listed: [4] | [6]
inactive: all other assays above

CC(Cl)COP(=O)(OCC(C)Cl)OCC(C)Cl (stereo unspecified)
not listed: [4] | [6]
inactive: all other assays above

CCCC(C)CC (stereo unspecified)
not listed: [4] | [6] | [9]
inactive: all other assays above

CCNC(=O)NCCCOc1cccc(CN2CCCCC2)c1
inactive: [1] | [2] | [3] | [5] | [8] | [10]

Cc1cccc(Nc2ccncc2S(=O)(=O)NC(=O)NC(C)C)c1
not listed: [5] | [6]
inactive: all other assays above

— PubChem BioAssay (Tox21)
